Test results published in PubChem BioAssay (NCATS).
Records with an inconclusive call do not appear. The source made the active and inactive calls. Calls come from the whole dose curve; as a rule, active = well fitted curve in the direction sought with a large enough effect; inconclusive = small, poorly fitted or top-dose-only effect, or another doubt; inactive = no such curve, though single readings can be large; an effect the other way counts as inactive or inconclusive.

Legend:
[1] = tested on: CAOV3; experiment: Primary qHTS to identify gynecologic anti-cancer compounds using libraries of approved drugs and bioactive compounds (AID 1345084); conditions: Gynecologic cancer cell panel viability, ATPlite luminescence, 48 h; series mostly up to 57.5 µM; note: nearly all actives have a fitted effect of over 55% in size
How it was run: (§1)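 Luminescence from the ATPlite ATP-monitoring reagent indicates viable cell number; lower signal means cytotoxicity. Cells received compound 16 h after seeding and were exposed for 48 h across five concentrations.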

[2] = tested on: CASKI; experiment: as above; conditions: Gynecologic cancer cell panel viability, ATPlite luminescence, 48 h; series mostly up to 57.5 µM
How it was run: as §1

[3] = tested on: Es-2; experiment: as above; conditions: Gynecologic cancer cell panel viability, ATPlite luminescence, 48 h; series mostly up to 57.5 µM
How it was run: as §1

[4] = tested on: HeLa; experiment: as above; conditions: Gynecologic cancer cell panel viability, ATPlite luminescence, 48 h; series mostly up to 57.5 µM
How it was run: as §1

[5] = tested on: Hek293T; experiment: as above; conditions: Gynecologic cancer cell panel viability, ATPlite luminescence, 48 h, control line for the selectivity index; series mostly up to 57.5 µM
How it was run: as §1

[6] = tested on: JEG-3; experiment: as above; conditions: Gynecologic cancer cell panel viability, ATPlite luminescence, 48 h; series mostly up to 57.5 µM
How it was run: as §1

[7] = tested on: OV90; experiment: as above; conditions: Gynecologic cancer cell panel viability, ATPlite luminescence, 48 h; series mostly up to 57.5 µM
How it was run: as §1

[8] = tested on: PA-1; experiment: as above; conditions: Gynecologic cancer cell panel viability, ATPlite luminescence, 48 h; series mostly up to 57.5 µM
How it was run: as §1

[9] = tested on: Tov-21-G; experiment: as above; conditions: Gynecologic cancer cell panel viability, ATPlite luminescence, 48 h; series mostly up to 57.5 µM
How it was run: as §1

[10] = tested on: Tov112D; experiment: as above; conditions: Gynecologic cancer cell panel viability, ATPlite luminescence, 48 h; series mostly up to 57.5 µM
How it was run: as §1

[11] = tested on: SKOV3; experiment: as above; conditions: Gynecologic cancer cell panel viability, ATPlite luminescence, 48 h; series mostly up to 57.5 µM
How it was run: as §1

[12] = Drug repurposing screens with cells derived from glioblastoma tumor samples (AID 1345199); conditions: GBM patient neurospheres viability, ATP luminescence, 48 h; note: nearly all actives have a fitted effect of over 40% in size
How it was run: (§2)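 Four patient lines of CD133+ GBM neurospheres were screened at several concentrations; hits were retested in those lines plus three slower-growing GBM lines, using 48-hour treatment and ATP-based viability.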

[13] = tested on: astro; experiment: as above; conditions: viability, ATP luminescence, 48 h; series mostly up to 45.9 µM
How it was run: as §2
% is set by controls: 0 for no effect and ±100 for the full control effect.

COc1cc(/C=C/C(=O)OC2CC(C)=C(C(=O)O)/C2=C/CO[C@@H]2O[C@H](CO)[C@@H](O)[C@H](O)[C@H]2O)ccc1O (stereo not given in full)
inactive: Potency [1] | Potency [2] | Potency [3] | Potency [4] | Potency [5] | Potency [6] | Potency [7] | Potency [8] | Potency [9] | Potency [10]

CCCOc1ccn2c(C(C)=O)cc(-c3ccccc3S(C)(=O)=O)c2c1
inactive: Potency [1] | Potency [2] | Potency [3] | Potency [4] | Potency [5] | Potency [6] | Potency [7] | Potency [8] | Potency [9] | Potency [10]

COc1ccc2c(c1)OC[C@]1(O)c3cc4c(cc3O[C@H]21)OCO4
inactive: Potency [1] | Potency [2] | Potency [3] | Potency [4] | Potency [5] | Potency [6] | Potency [7] | Potency [11] | Potency [9] | Potency [10]

CCCCN(CCCC)C(=O)CN1C[C@H](c2ccc3c(c2)OCO3)[C@@H](C(=O)O)[C@@H]1c1ccc(OC)cc1
inactive: Potency [1] | Potency [2] | Potency [3] | Potency [4] | Potency [5] | Potency [6] | Potency [7] | Potency [8] | Potency [9] | Potency [10]

COC(=O)[C@@H]1C2CC3c4[nH]c5ccccc5c4CCN3CC2CC[C@@H]1O (stereo not given in full)
inactive: Potency [1] | Potency [2] | Potency [3] | Potency [4] | Potency [5] | Potency [6] | Potency [7] | Potency [8] | Potency [9] | Potency [10]

C[C@@H]1O[C@@H](O[C@H]2[C@H](OC(=O)[C@]34CCC(C)(C)C[C@H]3C3=CCC5[C@@]6(C)C[C@H](O)[C@H](O[C@@H]7O[C@H](CO)[C@@H](O[C@@H]8O[C@H](CO)[C@@H](O)[C@H](O)[C@H]8O)[C@H](O)[C@H]7O)[C@@](C)(CO)C6[C@H](O)C[C@@]5(C)[C@]3(C)C[C@H]4O)OC[C@H](O)[C@@H]2O)[C@H](O)[C@H](O)[C@H]1O[C@@H]1OC[C@@H](O)[C@H](O[C@@H]2OC[C@](O)(CO)[C@H]2O)[C@H]1O (stereo not given in full)
inactive: activity change, negative = cytotoxicity [1] 18.5% [at 6.55 µM] | activity change, negative = cytotoxicity [2] 12.9% [at 6.55 µM] | activity change, negative = cytotoxicity [3] 5.24% [at 6.55 µM] | activity change, negative = cytotoxicity [4] 5.03% [at 6.55 µM] | activity change, negative = cytotoxicity [5] 1.73% [at 6.55 µM] | activity change, negative = cytotoxicity [6] 7.67% [at 6.55 µM] | activity change, negative = cytotoxicity [7] 4.05% [at 6.55 µM] | activity change, negative = cytotoxicity [8] -7.05% [at 6.55 µM] | activity change, negative = cytotoxicity [9] 2.26% [at 6.55 µM] | activity change, negative = cytotoxicity [10] 2.65% [at 6.55 µM]

CCCCS(=O)(=O)Nc1ncnc(OCCOc2ncc(Br)cn2)c1-c1ccc(Br)cc1
inactive: Potency [1] | Potency [2] | Potency [3] | Potency [4] | Potency [5] | Potency [6] | Potency [7] | Potency [8] | Potency [9] | Potency [10]

CC(=O)OCC1=C[C@H](O)[C@@H]2C(C(=O)O)=CO[C@@H](O[C@@H]3O[C@H](CO)[C@@H](O)[C@H](O)[C@H]3O)[C@H]12
inactive: Potency [1] | Potency [2] | Potency [3] | Potency [4] | Potency [5] | Potency [6] | Potency [7] | Potency [8] | Potency [9] | Potency [10]

COc1cc(C)c(C(=O)O[C@H]2[C@@H](O)[C@H](n3ccc(=O)[nH]c3=O)O[C@@H]2CO)c(OC)c1
inactive: Potency [1] | Potency [2] | Potency [3] | Potency [4] | Potency [5] | Potency [6] | Potency [7] | Potency [8] | Potency [9] | Potency [10]

CC1CCC23COC(=O)C2=CC(O)CC3C1(C)CCC1=CC(=O)OC1O (stereo not given)
inactive: Potency [1] | Potency [2] | Potency [3] | Potency [4] | Potency [5] | Potency [6] | Potency [7] | Potency [8] | Potency [9] | Potency [10]

COc1cc(CC(COC2OC(CO)C(O)C(O)C2O)c2cc(/C=C/CO)cc(OC)c2O)ccc1O (stereo not given)
inactive: Potency [1] | Potency [2] | Potency [3] | Potency [4] | Potency [5] | Potency [6] | Potency [7] | Potency [8] | Potency [9] | Potency [10]

Cc1nnc(C(C)C)n1C1CC2CCC(C1)N2CC[C@H](NC(=O)C1CCC(F)(F)CC1)c1ccccc1 (stereo not given in full)
inactive: Potency [1] | Potency [2] | Potency [3] | Potency [4] | Potency [5] | Potency [6] | Potency [7] | Potency [8] | Potency [9] | Potency [10]

OC[C@H]1O[C@@H](n2cnc3c2NC=NC[C@H]3O)C[C@@H]1O
inactive: Potency [1] | Potency [2] | Potency [3] | Potency [4] | Potency [5] | Potency [6] | Potency [7] | Potency [8] | Potency [9] | Potency [10] | activity, negative = cell killing ([12]; at 45.9 µM (top of the series), tumour line B) 2.62% | activity, negative = cell killing ([12]; at 45.9 µM (top of the series), tumour line D) -21% | activity, negative = cell killing ([12]; at 46 µM (top of the series), tumour line A) -9.89% | activity, negative = cell killing ([12]; at 46.1 µM (top of the series), tumour line C) 8.32% | Potency [13]
